# PubChem BioAssay
# The source made the active and inactive calls.
# Columns and labels:
# Albumin (Bos taurus) = Albumin (Bos taurus) (UniProt P02769); assay: compounds binding labelled BSA control protein – biochemical, small-molecule microarray, Alexa647 label, 635/667 nm fluorescence, artefact control for SMM control protein annotation, profiling panel (AID 1118); settings: BSA-A647 binding, fluorescence 635 nm, higher = more signal;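 also: score merges 667 nm emission intensity and signal-to-noise per printed compound spot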
# [1] = probe aXIP binding to arrayed compounds – biochemical, NeuroSMM set, 635/667 nm fluorescence, primary screen (AID 1119); settings: small-molecule microarray, higher = more signal, called active from +8 up or from −8 down;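 also: probe is the protein aXip251-270 applied at 1 µg/mL to compound-printed slides; binding of probe to printed compounds measured as 667 nm fluorescence plus signal to noise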
# [2] = probe aNOTCH3 binding on compound microarray – biochemical, small-molecule microarray, 635/667 nm fluorescence, primary screen (AID 1120); settings: higher = more signal;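 also: probe is a biotin-tagged antibody raised against NOTCH3 rather than NOTCH3 protein; score merges spot fluorescence near 667 nm with spot signal to noise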
# [3] = probe aNOTCH2 binding on compound microarray – biochemical, small-molecule microarray, 635/667 nm fluorescence, primary screen (AID 1121); settings: higher = more signal;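 also: score merges feature fluorescence read at 667 nm with its signal to noise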
# [4] = molecular target: Carbonic anhydrase 2 (Homo sapiens) (UniProt P00918); assay: compounds binding carbonic anhydrase 2 – biochemical, small-molecule microarray, Alexa647-labelled CAII, profiling panel (AID 1122); settings: CAII-A647 binding fluorescence, higher = more signal
# [5] = COS7 lysate on small-molecule microarray, probe aHis, 635 nm (AID 1123); settings: COS7 cell lysate, fluorescence, higher = more signal;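 also: z-score combines 667nm fluorescence intensity with signal-to-noise per printed compound spot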
# [6] = probe aLAP1 signal on lysate-treated microarray – cell lysate, small-molecule microarray, COS7 lysate, primary screen (AID 1124); settings: probe aLAP1, fluorescence, higher = more signal;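 also: lysate comes from COS7 cells expressing LAP1 and is applied at 0.3 µg/mL; score merges spot fluorescence near 667 nm with signal-to-noise over triplicate slides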
# Sam68 (KHDRBS1) = assay: compounds binding KHDRBS1 protein – biochemical, small-molecule microarray, 635 nm fluorescence, primary screen (AID 1125); settings: higher = more signal;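 also: score merges 667 nm channel intensity with signal to noise over triplicate slides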
# [7] = system: Chordin-like protein 2 (CHRDL2); assay: compounds binding chordin-like 2 – biochemical, small-molecule microarray, 635 nm fluorescence, primary screen (AID 1126); settings: fluorescence 635 nm, higher = more signal;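 also: printed compound slides probed with Chrdl2 protein at 4 µg/mL for 1 h at 4 C; score merges 667 nm emission intensity with signal to noise over three replicate slides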
# [8] = molecular target: Concanavalin-A (Canavalia ensiformis) (UniProt P02866); assay: compounds binding concanavalin A lectin – biochemical, small-molecule microarray, Alexa647 label, 635 nm, artefact control for SMM control protein annotation, primary screen (AID 1127); settings: ConA-A647 binding fluorescence, higher = more signal;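 also: z combines 667 nm emission intensity with signal-to-noise across three replicate slides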
# [9] = compounds binding Alexa647 anti-His antibody – biochemical, small-molecule microarray, 635 nm fluorescence, artefact control for SMM control protein annotation, primary screen (AID 1128); settings: higher = more signal;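 also: score merges feature fluorescence with signal-to-noise for each printed compound spot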
# [10] = system: Human papillomavirus type 1a E7 protein (residues 1-88); assay: HPV1a E7 small-molecule binders, primary screen, biochemical, small-molecule microarray, residues 1-88, 635 nm (AID 1129); settings: small-molecule microarray binding, fluorescence 635 nm; higher = more signal
# [11] = molecular target: Focal adhesion kinase 1 (Homo sapiens) (UniProt Q05397); assay: PTK2 protein binding on printed compound slides – biochemical, small-molecule microarray, 635/667 nm fluorescence, BSA, DTT, primary screen (AID 1130); settings: 635 nm fluorescence, higher = more signal;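 also: composite of spot emission at 667 nm and signal to noise over triplicate slides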
# [12] = system: Fibrinogen (Alexa647-labelled); assay: Alexa647-fibrinogen binding to printed small molecules – biochemical, small-molecule microarray, 635/667 nm fluorescence, artefact control for SMM control-protein annotation, profiling panel (AID 1131); settings: fibrinogen-A647 binding fluorescence, higher = more signal;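 also: z-score merges 667 nm fluorescence with per-spot signal-to-noise over triplicate slides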
# [13] = molecular target: Follistatin (Homo sapiens) (UniProt P19883); assay: FST protein binding to printed compounds – biochemical, small-molecule microarray, 635/667 nm fluorescence, primary screen (AID 1132); settings: 635 nm fluorescence, higher = more signal
# [14] = molecular target: Fibroblast growth factor 2 (Homo sapiens) (UniProt P09038); assay: basic fibroblast growth factor binding to printed compounds – biochemical, small-molecule microarray, 635/667 nm fluorescence, primary screen (AID 1133); settings: FGF2, fluorescence 635/667, higher = more signal
# [15] = JC-1 mitochondrial potential readout, lung cancer cells – cell-based, A549, JC-1 fluorescence, basal, 24 h, 100 nL, profiling panel (AID 1138); settings: higher = more signal;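 also: A549 lung adenocarcinoma cells under basal conditions with no added stimulus; test concentration not given here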
# Lefty1 = Lefty1 protein binding to printed compounds – biochemical, small-molecule microarray, 635/667 nm fluorescence, primary screen (AID 1139); settings: fluorescence 635/667, higher = more signal
# [16] = system: wheat germ agglutinin (Triticum aestivum), Alexa647-labelled; assay: Alexa647-WGA lectin binding to printed small molecules – biochemical, small-molecule microarray, 635/667 nm fluorescence, artefact control for SMM control-protein annotation, profiling panel (AID 1140); settings: WGA-A647 binding, 635 nm fluorescence, higher = more signal;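 also: score merges 667 nm feature emission with signal to noise over triplicate slides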
# [17] = molecular target: Luciferin 4-monooxygenase (Photinus pyralis) (UniProt P08659); assay: inhibition of purified Photinus pyralis luciferase – biochemical, luminescence, purified enzyme, 2006 set, primary screen (AID 1141); settings: purified firefly luciferase, SteadyGlo luminescence, 30 min; higher = more signal, called active from +8 up or from −8 down;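 also: cell-free assay with purified firefly luciferase at 100 ng per well in PBS; test concentration not given here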
# Chain of Luciferin 4-monooxygenase (Photinus pyralis) (P08659 whole entry, looked up): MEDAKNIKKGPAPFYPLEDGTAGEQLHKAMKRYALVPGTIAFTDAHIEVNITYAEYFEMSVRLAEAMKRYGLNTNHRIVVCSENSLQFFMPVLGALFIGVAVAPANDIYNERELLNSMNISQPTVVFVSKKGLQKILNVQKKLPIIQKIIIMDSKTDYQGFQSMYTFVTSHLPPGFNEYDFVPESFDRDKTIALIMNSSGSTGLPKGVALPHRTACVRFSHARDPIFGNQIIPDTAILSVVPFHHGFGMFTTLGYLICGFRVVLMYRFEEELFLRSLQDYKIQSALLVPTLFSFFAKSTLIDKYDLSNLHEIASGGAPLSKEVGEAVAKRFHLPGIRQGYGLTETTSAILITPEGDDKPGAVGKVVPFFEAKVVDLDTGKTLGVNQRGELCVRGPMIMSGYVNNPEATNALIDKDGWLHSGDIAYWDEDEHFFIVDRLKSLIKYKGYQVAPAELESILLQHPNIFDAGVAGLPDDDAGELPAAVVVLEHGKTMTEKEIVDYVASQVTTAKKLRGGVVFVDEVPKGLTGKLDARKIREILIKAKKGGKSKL
# Chain of Fibroblast growth factor 2 (Homo sapiens) (P09038 whole entry, looked up): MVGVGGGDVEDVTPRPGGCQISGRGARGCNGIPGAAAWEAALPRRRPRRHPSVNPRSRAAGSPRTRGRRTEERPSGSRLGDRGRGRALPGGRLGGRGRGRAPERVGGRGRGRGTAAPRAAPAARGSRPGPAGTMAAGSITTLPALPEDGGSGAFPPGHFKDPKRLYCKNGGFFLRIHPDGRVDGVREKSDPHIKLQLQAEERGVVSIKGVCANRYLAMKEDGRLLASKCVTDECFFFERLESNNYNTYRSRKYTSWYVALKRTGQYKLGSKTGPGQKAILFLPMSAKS
# Chain of Concanavalin-A (Canavalia ensiformis) (P02866 whole entry, looked up): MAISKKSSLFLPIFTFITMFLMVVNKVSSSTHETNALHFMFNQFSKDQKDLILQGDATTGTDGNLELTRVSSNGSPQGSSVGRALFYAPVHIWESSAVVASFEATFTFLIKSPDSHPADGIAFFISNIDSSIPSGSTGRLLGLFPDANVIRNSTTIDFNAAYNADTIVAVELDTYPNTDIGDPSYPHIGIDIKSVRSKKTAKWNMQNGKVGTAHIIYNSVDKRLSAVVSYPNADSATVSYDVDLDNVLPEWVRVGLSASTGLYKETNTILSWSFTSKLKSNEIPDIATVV
# Chain of Albumin (Bos taurus) (P02769 whole entry, looked up): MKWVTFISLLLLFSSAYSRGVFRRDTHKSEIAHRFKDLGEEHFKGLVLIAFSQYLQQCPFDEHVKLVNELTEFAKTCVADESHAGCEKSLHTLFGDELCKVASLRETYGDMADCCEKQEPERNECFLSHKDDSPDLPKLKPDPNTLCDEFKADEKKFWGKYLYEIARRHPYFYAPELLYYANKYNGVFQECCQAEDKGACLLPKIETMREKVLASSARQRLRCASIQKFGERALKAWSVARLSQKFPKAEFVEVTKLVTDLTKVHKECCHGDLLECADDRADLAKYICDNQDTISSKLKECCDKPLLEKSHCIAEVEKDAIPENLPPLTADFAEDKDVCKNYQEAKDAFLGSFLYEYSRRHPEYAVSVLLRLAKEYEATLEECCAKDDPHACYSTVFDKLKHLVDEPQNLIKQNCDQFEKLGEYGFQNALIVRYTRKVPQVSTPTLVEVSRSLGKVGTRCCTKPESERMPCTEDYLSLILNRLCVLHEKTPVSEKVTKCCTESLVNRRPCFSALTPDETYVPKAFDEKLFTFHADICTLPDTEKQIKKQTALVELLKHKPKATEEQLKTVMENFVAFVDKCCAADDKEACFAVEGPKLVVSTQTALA
# Chain of Focal adhesion kinase 1 (Homo sapiens) (Q05397 whole entry, looked up): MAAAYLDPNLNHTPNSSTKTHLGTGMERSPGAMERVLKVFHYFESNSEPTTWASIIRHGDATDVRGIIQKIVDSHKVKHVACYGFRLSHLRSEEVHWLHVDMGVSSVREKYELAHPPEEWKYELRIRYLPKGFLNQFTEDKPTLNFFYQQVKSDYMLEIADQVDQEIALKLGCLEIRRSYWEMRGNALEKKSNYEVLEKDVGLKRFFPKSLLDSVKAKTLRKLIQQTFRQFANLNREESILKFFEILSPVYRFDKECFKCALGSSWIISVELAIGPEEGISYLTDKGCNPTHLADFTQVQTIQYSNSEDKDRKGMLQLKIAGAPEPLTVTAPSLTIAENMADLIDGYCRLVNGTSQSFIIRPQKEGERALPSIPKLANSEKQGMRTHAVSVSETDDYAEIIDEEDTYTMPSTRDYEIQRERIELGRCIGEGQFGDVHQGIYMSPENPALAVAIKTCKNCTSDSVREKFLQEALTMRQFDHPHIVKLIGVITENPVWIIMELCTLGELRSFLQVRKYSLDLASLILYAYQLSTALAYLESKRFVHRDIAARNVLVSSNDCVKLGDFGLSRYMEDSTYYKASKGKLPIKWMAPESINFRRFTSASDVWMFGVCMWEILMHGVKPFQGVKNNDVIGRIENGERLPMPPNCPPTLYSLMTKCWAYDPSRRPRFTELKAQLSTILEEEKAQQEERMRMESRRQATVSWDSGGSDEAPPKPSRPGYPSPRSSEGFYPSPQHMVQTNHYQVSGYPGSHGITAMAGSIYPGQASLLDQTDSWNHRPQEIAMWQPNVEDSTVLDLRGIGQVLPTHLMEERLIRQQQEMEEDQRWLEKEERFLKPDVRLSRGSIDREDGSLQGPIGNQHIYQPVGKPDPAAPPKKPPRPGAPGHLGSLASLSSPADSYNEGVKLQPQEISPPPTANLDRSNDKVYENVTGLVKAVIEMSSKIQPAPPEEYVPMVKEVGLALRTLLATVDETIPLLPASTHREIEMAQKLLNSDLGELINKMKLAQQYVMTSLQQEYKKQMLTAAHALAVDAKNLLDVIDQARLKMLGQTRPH
# Chain of Follistatin (Homo sapiens) (P19883 whole entry, looked up): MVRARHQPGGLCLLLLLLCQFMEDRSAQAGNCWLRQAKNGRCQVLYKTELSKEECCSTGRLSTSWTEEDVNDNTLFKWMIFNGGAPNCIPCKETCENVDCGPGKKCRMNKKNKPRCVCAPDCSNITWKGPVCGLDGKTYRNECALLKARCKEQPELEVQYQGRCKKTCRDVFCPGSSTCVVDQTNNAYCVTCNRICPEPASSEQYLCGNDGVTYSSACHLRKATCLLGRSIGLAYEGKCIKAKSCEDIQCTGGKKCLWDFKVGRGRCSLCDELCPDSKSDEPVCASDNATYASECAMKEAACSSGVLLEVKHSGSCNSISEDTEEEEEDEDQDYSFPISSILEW
structure (smiles),measurement,setting,value
C=CCC(OC(C)=O)[C@@H]1[C@@H](N(Cc2cc3ccccc3o2)C(=O)c2cccc3ccccc23)c2cc(OCCCO)ccc2N1C(=O)c1ccc2ccccc2n1 (stereo not given in full),composite z-score,Albumin (Bos taurus),0.423
same,composite Z-score,[1],-0.315 (inactive)
same,composite z-score,[2],0.0155
same,composite z-score,[3],-0.147
same,composite z-score,[4],0.112
same,composite z-score,[5],-0.197
same,composite z-score,[6],0.637
same,composite z-score,Sam68 (KHDRBS1),0.31
same,composite z-score,[7],0.0615
same,composite z-score,[8],-0.495
same,composite z-score,[9],-0.164
same,composite z-score,[10],-0.332
same,composite z-score,[11],0.169
same,composite z-score,[12],-0.137
same,composite z-score,[13],0.403
same,composite z-score,[14],0.285
same,z-score,[15],-0.0913
same,composite z-score,Lefty1,0.496
same,composite z-score,[16],-0.0075
same,z-score,[17],-0.305 (inactive)
C=C(CCCC)/C(=C/C[C@H](OC(C)=O)c1cccc(OCCO)c1)c1cnc2ccccc2c1,composite z-score,Albumin (Bos taurus),-0.0372
same,composite Z-score,[1],-0.325 (inactive)
same,composite z-score,[2],-0.135
same,composite z-score,[3],-0.149
same,composite z-score,[4],0.84
same,composite z-score,[5],-0.66
same,composite z-score,[6],-0.207
same,composite z-score,Sam68 (KHDRBS1),0.0549
same,composite z-score,[7],0.466
same,composite z-score,[8],0.116
same,composite z-score,[9],-0.966
same,composite z-score,[10],-0.263
same,composite z-score,[11],-0.494
same,composite z-score,[12],-0.785
same,composite z-score,[13],0.389
same,composite z-score,[14],-0.183
same,z-score,[15],2.35
same,composite z-score,Lefty1,0.177
same,composite z-score,[16],0.324
same,z-score,[17],-1.29 (inactive)
CO[C@H]1O[C@H](CO)[C@@H](OC(=O)Nc2ccccc2)[C@H](OC(=O)Nc2ccccc2)[C@H]1OC(=O)Nc1ccccc1,composite z-score,Albumin (Bos taurus),0.729
same,composite Z-score,[1],-0.375 (inactive)
same,composite z-score,[2],-0.0918
same,composite z-score,[3],-0.0567
same,composite z-score,[4],0.521
same,composite z-score,[5],2.45
same,composite z-score,[6],0.373
same,composite z-score,Sam68 (KHDRBS1),1.3
same,composite z-score,[7],-0.0958
same,composite z-score,[8],1.15
same,composite z-score,[9],2.2
same,composite z-score,[10],1.26
same,composite z-score,[11],0.972
same,composite z-score,[12],1.01
same,composite z-score,[13],0.943
same,composite z-score,[14],1.02
same,z-score,[15],0.281
same,composite z-score,Lefty1,0.389
same,composite z-score,[16],0.791
same,z-score,[17],1.15 (inactive)
O=C1C2C=CC(C(O)c3c(F)cccc3Cl)N(Nc3ccc([N+](=O)[O-])cc3)C2C(=O)N1c1ccccc1 (stereo not given),composite z-score,Albumin (Bos taurus),0.589
same,composite Z-score,[1],-0.0608 (inactive)
same,composite z-score,[2],0.465
same,composite z-score,[3],-0.037
same,composite z-score,[4],0.804
same,composite z-score,[5],2.83
same,composite z-score,[6],1.43
same,composite z-score,Sam68 (KHDRBS1),1.3
same,composite z-score,[7],0.268
same,composite z-score,[8],1.11
same,composite z-score,[9],1.62
same,composite z-score,[10],1.22
same,composite z-score,[11],0.682
same,composite z-score,[12],0.931
same,composite z-score,[13],1.36
same,composite z-score,[14],0.589
same,z-score,[15],-0.514
same,composite z-score,Lefty1,0.948
same,composite z-score,[16],0.844
same,z-score,[17],1.67 (inactive)
O=C(NC1CC1)[C@@H]1c2ccccc2C(=O)N(CC23CC4CC(CC(C4)C2)C3)[C@H]1c1ccc(CO)cc1,composite z-score,Albumin (Bos taurus),0.654
same,composite Z-score,[1],-0.0662 (inactive)
same,composite z-score,[2],0.183
same,composite z-score,[3],-0.0495
same,composite z-score,[4],0.388
same,composite z-score,[5],2.18
same,composite z-score,[6],0.99
same,composite z-score,Sam68 (KHDRBS1),1.31
same,composite z-score,[7],1.16
same,composite z-score,[8],1.16
same,composite z-score,[9],1.17
same,composite z-score,[10],1.12
same,composite z-score,[11],0.476
same,composite z-score,[12],0.919
same,composite z-score,[13],1.44
same,composite z-score,[14],1.28
same,z-score,[15],0.0467
same,composite z-score,Lefty1,1.33
same,composite z-score,[16],0.33
same,z-score,[17],0.7 (inactive)
CCCCCC1=C2CNC(Cc3ccccc3)(C(=O)OC)C=C2C(C)C1=O (stereo not given),composite z-score,Albumin (Bos taurus),0.638
same,composite Z-score,[1],0.881 (inactive)
same,composite z-score,[2],0.183
same,composite z-score,[3],0.0878
same,composite z-score,[4],0.648
same,composite z-score,[5],2.17
same,composite z-score,[6],0.984
same,composite z-score,Sam68 (KHDRBS1),-0.49
same,composite z-score,[7],-1.52
same,composite z-score,[8],-0.86
same,composite z-score,[9],1.01
same,composite z-score,[10],0.515
same,composite z-score,[11],0.563
same,composite z-score,[12],0.837
same,composite z-score,[13],-0.216
same,composite z-score,[14],-0.871
same,z-score,[15],1.04
same,composite z-score,Lefty1,-0.849
same,composite z-score,[16],0.0953
same,z-score,[17],0.423 (inactive)
COc1ccc(C(=O)Nc2ccc3c(c2)[C@@]2(O[C@H](CCO)[C@@H]([Si](C)(C)c4ccc(OC)cc4)[C@@H]2C)C(=O)N3Cc2ccccc2)cc1,composite z-score,Albumin (Bos taurus),-0.351
same,composite Z-score,[1],0.004 (inactive)
same,composite z-score,[2],-0.0647
same,composite z-score,[3],-0.0357
same,composite z-score,[4],0.124
same,composite z-score,[5],0.88
same,composite z-score,[6],0.556
same,composite z-score,Sam68 (KHDRBS1),0.973
same,composite z-score,[7],0.268
same,composite z-score,[8],0.637
same,composite z-score,[9],0.829
same,composite z-score,[10],0.989
same,composite z-score,[11],0.397
same,composite z-score,[12],0.592
same,composite z-score,[13],1.25
same,composite z-score,[14],1.45
same,z-score,[15],-1.3
same,composite z-score,Lefty1,0.792
same,composite z-score,[16],0.413
same,z-score,[17],-0.585 (inactive)
COc1ccc([Si](C)(C)[C@H]2[C@H](CC(=O)N3CCC[C@H]3CO)O[C@@]3(C(=O)N(Cc4ccc(N5CCCCC5=O)cc4)c4ccccc43)[C@@H]2C)cc1,composite z-score,Albumin (Bos taurus),0.664
same,composite Z-score,[1],-0.765 (inactive)
same,composite z-score,[2],0.212
same,composite z-score,[3],-0.108
same,composite z-score,[4],0.292
same,composite z-score,[5],1.27
same,composite z-score,[6],0.0516
same,composite z-score,Sam68 (KHDRBS1),1.3
same,composite z-score,[7],0.824
same,composite z-score,[8],1.18
same,composite z-score,[9],0.952
same,composite z-score,[10],1.17
same,composite z-score,[11],0.516
same,composite z-score,[12],0.655
same,composite z-score,[13],1.27
same,composite z-score,[14],1.17
same,z-score,[15],1.39
same,composite z-score,Lefty1,1.49
same,composite z-score,[16],0.513
same,z-score,[17],0.627 (inactive)
O=C1C2C=CC(C(O)c3ccc([N+](=O)[O-])cc3)N(Nc3ccccc3F)C2C(=O)N1c1ccccc1 (stereo not given),composite z-score,Albumin (Bos taurus),1.04
same,composite Z-score,[1],0.0431 (inactive)
same,composite z-score,[2],-0.124
same,composite z-score,[3],0.0323
same,composite z-score,[4],0.703
same,composite z-score,[5],-0.309
same,composite z-score,[6],1.06
same,composite z-score,Sam68 (KHDRBS1),0.808
same,composite z-score,[7],-0.445
same,composite z-score,[8],0.886
same,composite z-score,[9],1.68
same,composite z-score,[10],1.19
same,composite z-score,[11],-0.119
same,composite z-score,[12],0.717
same,composite z-score,[13],0.232
same,composite z-score,[14],-0.218
same,z-score,[15],-0.675
same,composite z-score,Lefty1,-0.46
same,composite z-score,[16],1.36
same,z-score,[17],0.739 (inactive)
CCOC(=O)c1cn(C[C@H](Cc2ccccc2)NC(=O)N[C@H](CO)CCc2oc(C(C)=O)c(C(=O)OC)c2C(=O)OC)nn1,composite z-score,Albumin (Bos taurus),0.576
same,composite Z-score,[1],0.511 (inactive)
same,composite z-score,[2],0.269
same,composite z-score,[3],-0.123
same,composite z-score,[4],0.443
same,composite z-score,[5],1.57
same,composite z-score,[6],0.131
same,composite z-score,Sam68 (KHDRBS1),1.3
same,composite z-score,[7],1.17
same,composite z-score,[8],0.883
same,composite z-score,[9],0.0033
same,composite z-score,[10],1.18
same,composite z-score,[11],0.123
same,composite z-score,[12],0.812
same,composite z-score,[13],1.31
same,composite z-score,[14],1.66
same,z-score,[15],-0.391
same,composite z-score,Lefty1,1.59
same,composite z-score,[16],0.493
same,z-score,[17],0.783 (inactive)
